Compound activity: PubChem, several laboratories
TLR9-MyD88 block: TLR9-MyD88 interaction inhibition | hit rate 0.21% among 340,000 | inhibition, % at 4.98 µM | Q9NR96+Q99836 | CHO BLA complementation TLR9-MyD88, CCF4 FRET ratio;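 active = inhibition above the mean over all tested compounds plus 3 SD, cut at about 21% in these data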;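 also: 0% = DMSO only wells and 100% = clavulanate BLA inhibitor control wells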
ABHD5 PLIN5 PPI: inhibitors of human ABHD5-perilipin-5 interaction; Q00G26+Q8WTS1; Split G. princeps luciferase complementation, luminescence, 4 h; inhibition, % at 4 µM; hit rate 0.78% among 360,000; AID 602281;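 active = inhibition above the mean inhibition across every tested compound plus 3 SD, cut at about 22% in these data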;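 also: 0% = DMSO only wells and the 100% control is not disclosed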
CRFBP-R2 block: antagonists of CRF-binding protein/CRF-R2 receptor complex. HEK293 CRF-R2/CRF-BP, CRF-induced calcium fluorescence. inhibition, % at 11.8 µM. hit rate 0.59% among 350,000;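 active = inhibition of the ligand-induced calcium signal above about 50% at the single tested concentration, limit read from the data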
NOD2-RIPK2 inh: NOD2-RIPK2 protein interaction inhibition; O43353; inhibition, % at 4.98 µM; CHO BLA complementation NOD2-RIPK2, CCF4 ratio; AID 624267; hit rate 0.38% among 360,000; in the data active = inhibition above about 21%;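 also: 0% = vehicle only and 100% = reference blocker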
TLR4-MyD88 BLA: TLR4-MyD88 interaction inhibition in cells. O00206+Q99836. HeLa CL3-4 TLR4/MyD88 BLA complementation, FRET ratio. inhibition, % at 8.4 µM. hit rate 0.18% among 200,000; in the data active = inhibition above about 25%;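 also: 0% = vehicle and 100% = reference inhibitor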
HTR2A ag: activates the mouse 5-HT2A serotonin receptor | P35363 | CHO-K1 mHTR2A beta-arrestin complementation, luminescence; percent of 30 µM serotonin response | activation, % at 7.6 µM | hit rate 0.66% among 360,000;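 active = activation above a run cutoff, the mean activation of all tested compounds plus 3 SD, cut at about 14% in these data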;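 also: 0% = plate median of compound wells and 100% = 30 µM serotonin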
Target sequence (P35363 whole entry, looked up): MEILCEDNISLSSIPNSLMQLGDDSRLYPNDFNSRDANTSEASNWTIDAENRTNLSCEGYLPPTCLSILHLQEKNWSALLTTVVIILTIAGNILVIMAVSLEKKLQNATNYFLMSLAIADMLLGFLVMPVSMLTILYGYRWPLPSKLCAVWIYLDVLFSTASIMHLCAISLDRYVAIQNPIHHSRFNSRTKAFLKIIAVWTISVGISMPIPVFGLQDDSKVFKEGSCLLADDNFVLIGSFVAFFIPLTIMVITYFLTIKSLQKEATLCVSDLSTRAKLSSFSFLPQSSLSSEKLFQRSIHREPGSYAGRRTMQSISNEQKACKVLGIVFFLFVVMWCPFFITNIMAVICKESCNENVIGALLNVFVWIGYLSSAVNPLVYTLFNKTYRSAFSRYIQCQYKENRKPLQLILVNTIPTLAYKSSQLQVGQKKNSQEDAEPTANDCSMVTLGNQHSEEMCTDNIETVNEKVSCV
ABHD5 PLIN5 conf: confirmation of human ABHD5-PLIN5 interaction inhibitors; shares compounds with ABHD5 PLIN5 PPI; inhibition, % at 4 µM; biochemical ABHD5-PLIN5 interaction, luminescence; hit rate 67% among 2,200; in the data active = inhibition above about 23%;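 also: 0% = DMSO vehicle wells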
HNF4 split-luc: active in HNF4 split-luciferase counter-screen for ABHD5-PLIN5 inhibitors; hit rate 77% among 2,200; shares compounds with ABHD5 PLIN5 PPI; HNF4 dimerization, luminescence, biochemical; inhibition, % at 4 µM;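 active = mean inhibition across replicate wells exceeding the computed hit threshold, cut at about 13% in these data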;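 also: light from luciferase halves that rejoin when HNF4 fusion proteins dimerize; 0% = DMSO only wells and the 100% control is not given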
Active calls of the source: *; x = not tested or not shown. In the library only some 2.4% were active in any assay of this set; here they are far more common.

SMILES | TLR9-MyD88 block | ABHD5 PLIN5 PPI | CRFBP-R2 block | NOD2-RIPK2 inh | TLR4-MyD88 BLA | HTR2A ag | ABHD5 PLIN5 conf | HNF4 split-luc
CCCCCCCCN1C(=O)[C@H](CC(=O)NCc2ccc(C)o2)C[C@@]2(C(=O)OCC)CCC=C12 | x | 31.0* | x | -3.3 | x | -4.4 | 27.9* | 15.8*
CN(C)CCCN(C(=O)c1ccc2c(c1)CCCC2)c1nc2ccc(Cl)cc2s1 | -0.1 | 28.2* | -191.3 | 9.2 | 9.9 | -5.1 | 10.6 | 10.0
O=S(=O)(N=C1C=CC(=NS(=O)(=O)c2ccccc2)c2ccccc21)c1ccccc1 | -2.6 | 33.1* | 14.5 | 3.9 | x | -5.5 | 63.2* | 42.2*
CCOC(=O)[C@]12CCCC=C1N(CCc1ccc(OC)c(OC)c1)C(=O)[C@H](CC(=O)NCC13CC4CC(CC(C4)C1)C3)C2 | x | 0.7 | x | -1.5 | x | 1.0 | x | x
CC1=CC(Cc2ccccc2)N(C)C(C(N)=O)C1 (stereo not given) | x | -1.4 | x | -3.8 | x | 3.4 | x | x
Cc1nc2ccccc2n1CC(O)Cn1c2ccccc2c2ccccc21 (stereo not given) | -3.9 | 29.0* | -5.2 | 0.6 | 18.5 | 2.2 | 8.5 | 25.0*
COc1cc(C(CCN2CCCC(C)C2)c2c(OC)cc(OC)c3c(-c4ccccc4)cc(=O)oc23)cc(OC)c1OC (stereo not given) | -0.4 | 27.1* | -12.3 | 6.6 | x | -11.5 | 8.8 | 6.7
Cc1cc(O)c(-c2cc(O)c(C)cc2O)cc1O | 6.0 | 43.6* | 23.2 | 16.4 | x | -5.3 | 37.4* | 86.6*
COc1ccc(C(N)c2csc(Nc3ccc(C(F)(F)F)cn3)n2)cc1 (stereo not given) | x | -4.6 | x | -2.6 | x | 2.3 | x | x
Nc1sc(-c2ccccc2)cc1C(=O)N1CCNCC1 | x | -21.2 | x | -4.3 | x | -7.1 | x | x
COc1cccc(C(=O)N2CCC[C@H]2C(=O)N2CCC[C@H]2C(=O)NCc2ccccn2)c1 | x | 0.9 | x | 0.5 | x | 2.3 | x | x
N=c1c(C(=O)NCc2ccc(F)cc2)cc2c(=O)n3ccccc3nc2n1Cc1ccco1 | 3.8 | 19.8 | -14.4 | 3.4 | 12.9 | -2.6 | x | x
COc1cccc(CNC(=O)[C@@H]2CCCN2C(=O)[C@H]2CCCCN2C(=O)c2cccs2)c1 | x | 1.0 | x | 13.6 | x | 0.3 | x | x
CCOC(=O)C1(C)CCCCCN1C(=O)c1snnc1C (stereo not given) | x | 3.7 | x | 2.2 | x | 9.2 | x | x
O=C(Cn1c(=O)n(Cc2ccco2)c(=O)c2c3c(sc21)CCCC3)Nc1ccccc1 | 0.7 | 52.6* | -14.7 | 5.1 | 10.7 | 2.2 | 23.7* | 10.5
O=C(NC1CCCC1)C(C1CC1)n1c(-c2ccncc2)nc2ccccc21 (stereo not given) | x | -5.5 | x | -0.6 | x | 1.4 | x | x
c1ccc(-c2nnnn2-c2ccccc2)cc1 | 4.6 | -3.4 | -5.6 | -8.2 | x | 0.3 | x | x
Cc1ccc2nc3c(cc(C(=O)NCc4ccco4)c(=N)n3Cc3ccco3)c(=O)n2c1 | 8.5 | 32.6* | -10.7 | 1.5 | -4.8 | -2.9 | 9.8 | 29.2*
COc1cc(C(C)=O)ccc1OCc1cn(CC(=O)c2ccc(O)cc2)nn1 | 3.4 | 24.9* | 11.4 | -5.8 | x | -0.7 | 53.0* | 31.1*
Cc1ccc(S(=O)(=O)N2C[C@H]3N(C(=O)OC(C)C)N(C(=O)OC(C)C)C[C@H](OC(=O)NCC4CCCCC4)[C@@]3(O)C2)cc1 | -7.4 | -4.0 | -1.4 | -2.0 | x | -2.6 | x | x
O=C(N/N=C/C(Br)=C/c1ccccc1)C1CC1 | -10.4 | 12.2 | -17.9 | 2.2 | 11.3 | 0.1 | x | x
CCN(C(=O)COC(=O)/C(=C/c1ccccc1)n1nnnc1C)C1CCCCC1 | -0.9 | 34.1* | -3.6 | 8.7 | x | 0.1 | 51.6* | 35.7*
Cc1cccc(C)c1OCc1cn(CC(=O)c2ccc(O)cc2)nn1 | -1.3 | 45.0* | 33.9 | 5.7 | x | -3.5 | 65.9* | 36.8*
CC(C)C(=O)N1CCC1(C)C(=O)Nc1cc(-c2ccccc2)nn1C (stereo not given) | x | -5.1 | x | -5.3 | x | 2.2 | x | x
CCCCCCCCCCCCCCCC[n+]1cccc2ccccc21 | -5.8 | 35.3* | -102.2 | 2.6 | 13.4 | 3.6 | 16.2 | -2.8
O=C(N[C@@H](Cc1ccccc1)C(=O)CCl)OCc1ccccc1 | 7.3 | 65.5* | -15.7 | 12.0 | x | -0.8 | 96.5* | 106.5*
